Six1-Eya2 inh: qHTS Assay for Inhibitors of the Six1/Eya2 Interaction; activity change, % (test concentration not listed); 0.56% of 360,000 active; AID 651725, 2012; AlphaScreen GST-Six1/His-Eya2 binding, biochemical; hits give low values
Target sequence (O00167 whole entry, looked up): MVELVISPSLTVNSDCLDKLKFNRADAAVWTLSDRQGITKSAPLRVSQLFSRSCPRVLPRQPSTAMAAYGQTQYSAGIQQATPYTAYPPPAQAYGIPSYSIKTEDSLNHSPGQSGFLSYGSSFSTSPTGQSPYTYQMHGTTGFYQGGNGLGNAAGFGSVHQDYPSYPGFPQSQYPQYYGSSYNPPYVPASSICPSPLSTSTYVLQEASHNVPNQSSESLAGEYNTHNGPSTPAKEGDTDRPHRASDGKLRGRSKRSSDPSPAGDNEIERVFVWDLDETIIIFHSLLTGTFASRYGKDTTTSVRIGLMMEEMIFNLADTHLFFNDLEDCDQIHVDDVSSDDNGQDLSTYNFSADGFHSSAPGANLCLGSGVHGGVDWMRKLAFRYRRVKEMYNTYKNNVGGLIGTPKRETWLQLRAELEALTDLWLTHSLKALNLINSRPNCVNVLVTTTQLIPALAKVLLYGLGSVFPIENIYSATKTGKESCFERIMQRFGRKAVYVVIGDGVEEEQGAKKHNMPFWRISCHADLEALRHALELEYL
Target sequence (Q15475 whole entry, looked up): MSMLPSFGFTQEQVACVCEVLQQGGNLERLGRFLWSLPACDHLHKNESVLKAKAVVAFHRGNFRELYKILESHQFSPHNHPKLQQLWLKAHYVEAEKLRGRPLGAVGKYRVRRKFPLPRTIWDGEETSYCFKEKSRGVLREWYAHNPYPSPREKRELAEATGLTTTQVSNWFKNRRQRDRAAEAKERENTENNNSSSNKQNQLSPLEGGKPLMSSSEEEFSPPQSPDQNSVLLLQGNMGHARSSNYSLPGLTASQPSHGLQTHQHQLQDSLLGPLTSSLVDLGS
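Compounds are tested against tagged Six1 and Eya2 proteins bridged by glutathione donor and nickel acceptor beads; after a one-hour incubation at 37 °C without light, AlphaScreen emission is recorded.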
KDM4E inh: qHTS Assay for Inhibitors of Human Jumonji Domain Containing 2E (JMJD2E); Lysine-specific demethylase 4E (Homo sapiens), B2RXH2; JMJD2E catalytic domain, FDH-coupled NADH fluorescence (FDH is formaldehyde dehydrogenase); Potency, µM (titrated, usually from 57.1 µM), without a hit: at the top dose activity change, negative = inhibition, actives largely listed as inhibitors; 1.6% of 230,000 active; AID 2147, 2009; active means well fitted inhibition curve with a large enough effect, not every such curve was filed as active; inconclusive means small, poorly fitted or top-dose-only effect, or another doubt; inactive means no such curve, though single readings can be large or run the other way;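 further: potency means the concentration at half of the fitted maximal effect; 0% = wells with enzyme and -100% = buffer wells without enzyme; nearly all actives have a fitted effect of over 50% in size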
KCNH2 3.1 block: qHTS for Inhibitors of KCHN2 3.1: Mutant qHTS. U2OS KCNH2 3.1, thallium flux FluxOr; hits give low values. activity change, % (tested at about 1.8 µM). 0.95% of 340,000 active;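 active means maximum activity change below -70%; inconclusive means maximum activity change from -70% to -50%; inactive means maximum activity change above -50%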;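 further: thallium influx rate constant from kinetic fluorescence after stimulation buffer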
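Thallium flux read-out: FluxOr dye with Red40 quencher in HBSS/HEPES, 45 min at RT. Rate constants from kinetic reads were normalized to positive and negative DMSO controls. Cells: U2OS virally expressing the 3.1 isoform.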
hERG WT inh: qHTS for Inhibitors of KCHN2 3.1: Wildtype qHTS; AID 720551, 2013; 0.37% of 340,000 active; activity change, % at 1.84 µM; U2OS, BacMam KCNH2, thallium flux FluxOr; hits give low values;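 active means maximum activity change below -70%; inconclusive means maximum activity change between -70% and -50%; inactive means maximum activity change above -50%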
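U2OS cells transduced with wild-type KCNH2 virus are loaded with FluxOr dye for 45 min, and thallium flux is measured in kinetic reads before and after stimulation buffer. Rate constants are normalized to DMSO controls.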
CtBP-E1A blk: qHTS Assay for Inhibitors of the CtBP/E1A Interaction. CtBP / adenovirus E1A interaction (AlphaScreen). AlphaScreen GST-E1A/His-CtBP binding, 1536-well; hits give low values. activity change, % (no concentration beside the values). 0.49% of 340,000 active. AID 651724, 2012
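Homogeneous bead-based format: GST-tagged E1A captured on glutathione donor beads, His-tagged CtBP on nickel acceptor beads; compounds precede bead addition by 2 h at 37 °C.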
An asterisk follows results filed as active; [ ] = another dose, or the depositor's remark. Shown are actives, neighbours in structure and some others; about 2% of the full set was active somewhere. Unless noted, no stated cut-off is given here; in the data, active means activity change below about -65%; inconclusive means mostly about -30% to -63%; inactive means weaker than that. Unless noted, on the % scale 0 is the no-effect control and ±100 the full control effect.

`COc1ccccc1OCC(=O)N1CCCC(N2CCN(c3ccc(F)cc3)CC2)C1` (stereo unspecified) gave Six1-Eya2 inh 0, KCNH2 3.1 block 2, hERG WT inh 19 and CtBP-E1A blk 10.
Screening Cc1nc2ccccc2c(=O)n1/N=C/c1cc(Br)cc(Br)c1O returned Six1-Eya2 inh -66*, KCNH2 3.1 block -3, hERG WT inh -11 and CtBP-E1A blk -78*.
`Cc1cc(-c2ccccc2)cc(C)[n+]1Cc1ccccc1` gave Six1-Eya2 inh 3, KCNH2 3.1 block 6, hERG WT inh -2 and CtBP-E1A blk 1.
O=c1[nH]c(=O)n(-c2cccc(Cl)c2)c(O)c1/C=N/c1ccccn1 was read as Six1-Eya2 inh -5, KDM4E inh -6%, KCNH2 3.1 block 3, hERG WT inh -3 and CtBP-E1A blk 2.
Screening COc1cc2c(c(OC)c1OC)-c1ccc(O)c(=O)cc1[C@@H](NC(C)=O)CC2 returned Six1-Eya2 inh -24, KDM4E inh 11µM*, KCNH2 3.1 block 14, hERG WT inh -3 and CtBP-E1A blk -1.
For C[C@@]12CCC(O)C[C@H]1CCC1C2CC[C@]2(C)C(=O)CCC12 (stereo partly specified) the results were KDM4E inh 1%.
`CC(=O)N1CN(C(C)=O)CN(C(C)=O)C1` gave Six1-Eya2 inh -1, KDM4E inh 2%, KCNH2 3.1 block -14, hERG WT inh -6 and CtBP-E1A blk -8.
NO was read as KDM4E inh 1.4µM*.
COC[C@H]1OC(=O)c2coc3c2[C@@]1(C)C1=C(C3=O)[C@H]2CCC(=O)[C@@]2(C)C[C@H]1OC(C)=O was read as KDM4E inh 11µM*.
Screening N#CC(C#N)=Cc1ccc(O)c(O)c1 returned Six1-Eya2 inh -4, KDM4E inh 7.9µM*, KCNH2 3.1 block 12, hERG WT inh 0 and CtBP-E1A blk 5.
CC1CC2(O)c3no[n+]([O-])c3CCC2N1O (stereo unspecified) was read as Six1-Eya2 inh 5, KDM4E inh 11%, KCNH2 3.1 block 13, hERG WT inh -3 and CtBP-E1A blk 2.
O=c1[nH]c(O)c(C=NC2CCN(Cc3ccccc3)CC2)c(=O)[nH]1 was read as Six1-Eya2 inh 8, KDM4E inh -2%, KCNH2 3.1 block -17, hERG WT inh 33 and CtBP-E1A blk 1.
`CN(Cc1cccc(-c2ccncc2)c1)C(=O)Oc1ccc([N+](=O)[O-])cc1` gave Six1-Eya2 inh -8 and CtBP-E1A blk -4.
For CCCCn1nnnc1C(CCc1ccccc1)N1CCC2(CC1)C(=O)NCN2c1ccccc1 (stereo unspecified) the results were Six1-Eya2 inh -11 and CtBP-E1A blk -13.
`Fc1ccc(C(OCCN2CCCC2)c2ccc(F)cc2)cc1` gave Six1-Eya2 inh 11, KDM4E inh 8%, KCNH2 3.1 block -77*, hERG WT inh 8 and CtBP-E1A blk 9.
O=C(CCC(=O)N1CCOc2ccc(Cl)cc21)N1CCC2(CC1)OCCO2 was read as Six1-Eya2 inh 4, KCNH2 3.1 block 19, hERG WT inh -35 and CtBP-E1A blk 11.
c1ccc(CCCN2CCN(CCOC(c3ccccc3)c3ccccc3)CC2)cc1 was read as Six1-Eya2 inh -8, KDM4E inh -10%, KCNH2 3.1 block -117*, hERG WT inh inconclusive and CtBP-E1A blk inconclusive.
Screening Nc1ccc(CCN2CCN(c3cccc(C(F)(F)F)c3)CC2)cc1 returned Six1-Eya2 inh -4, KDM4E inh 1%, KCNH2 3.1 block -72*, hERG WT inh 9 and CtBP-E1A blk -22.
Screening O=c1[nH]c(=O)n(Cc2ccco2)c(O)c1C=NCc1ccco1 returned Six1-Eya2 inh -1, KDM4E inh -15%, KCNH2 3.1 block -4, hERG WT inh -13 and CtBP-E1A blk -1.
Screening O=C(N/N=C/C1C(=O)NC(=S)N(c2ccccc2)C1=O)c1cc(Br)c(O)c(Br)c1 (stereo unspecified) returned Six1-Eya2 inh -93*, KDM4E inh 22µM*, KCNH2 3.1 block 6 and CtBP-E1A blk -92*.
Screening CS(=O)(=O)c1ccc(C2=C(CNC(=O)c3cccs3)[C@H]3CC[C@@H](C2)N3Cc2ccco2)cc1 returned Six1-Eya2 inh -2, KCNH2 3.1 block -94*, hERG WT inh -41 and CtBP-E1A blk -3.
`Cc1ccc(N2C(=O)NC(=O)/C(=C\c3cnc(-c4ccccc4)nc3)C2=O)cc1` gave Six1-Eya2 inh 16, KDM4E inh 3.2µM*, KCNH2 3.1 block -8, hERG WT inh 22 and CtBP-E1A blk 5.
O=C1C=C2C(=CCOC2O)O1 (stereo unspecified) was read as KDM4E inh -3%.
O=c1cc(C(F)(F)F)c2cc3c4c(c2o1)CCCN4CCC3 was read as Six1-Eya2 inh 87, KDM4E inh -10%, KCNH2 3.1 block -109*, hERG WT inh -72* and CtBP-E1A blk 70.
CCSC1=NN1c1cc(C)nc(N)n1 was read as Six1-Eya2 inh -6, KDM4E inh 8%, KCNH2 3.1 block -95*, hERG WT inh 0 and CtBP-E1A blk -10.
`C[C@@H]1NCCc2cc(O)c(O)cc21` gave Six1-Eya2 inh -1, KDM4E inh 11µM*, KCNH2 3.1 block 3, hERG WT inh 2 and CtBP-E1A blk -7.
Screening COC(=O)C1=C(c2ccccc2)C[C@@H]2CC[C@H]1N2C(=O)NCC1CC1 returned Six1-Eya2 inh 8, KCNH2 3.1 block 5, hERG WT inh -8 and CtBP-E1A blk 0.
CCOC(=O)C1(CCOc2ccccc2)CCN(Cc2ccc(C)s2)CC1 was read as Six1-Eya2 inh -3, KDM4E inh -26%, KCNH2 3.1 block -84*, hERG WT inh -94* and CtBP-E1A blk 5.
`Cc1ccc2c(c1)C1CN(C)CCC1N2C(=O)Cc1cccs1` (stereo unspecified) gave Six1-Eya2 inh -1, KDM4E inh -1%, KCNH2 3.1 block -2, hERG WT inh 24 and CtBP-E1A blk 2.
CC(=O)O.CC(=O)O.[Cd] was read as KDM4E inh 20µM*.
Screening Cc1cc(C)c(-n2c(O)c(/C=N/NC(=O)c3ccncc3)c(=O)[nH]c2=O)c(C)c1 returned Six1-Eya2 inh -16, KDM4E inh 14µM*, KCNH2 3.1 block 2, hERG WT inh 5 and CtBP-E1A blk inconclusive.
Screening COc1ccc(-c2cc(=Nc3cccc(C(=O)O)c3)c3cc(C)ccc3o2)cc1 returned Six1-Eya2 inh -2, KDM4E inh inconclusive, KCNH2 3.1 block -18, hERG WT inh -24 and CtBP-E1A blk 2.

Assay outcomes as filed in PubChem.
